ERAP1 HTS inh: blocks human ERAP1 aminopeptidase activity. Q9NZ08. recombinant ERAP1, Leu-AMC fluorescence, 60 min. inhibition, % at 10.7 µM. hit rate 0.15% among 340,000. AID 652197;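 active = mean replicate inhibition of at least 30%, or all replicates individually reaching that 30% level; inactive = mean below 30% and not every replicate reaching it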;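 note: 0% = neutral control wells and 100% = L-leucinethiol positive control wells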
MLL AF4-AF9 inh: blocks AF4 peptide binding to human AF9 | P42568 | AlphaScreen, biotin-AF4 peptide binding to FLAG-AF9 | inhibition, % at 10 µM | hit rate 0.47% among 350,000 | AID 651704;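 active = every replicate reaching a set inhibition limit, whatever the replicate mean, cut at about 25% in these data; inconclusive = mean inhibition reaches that limit but some replicates miss it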;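 note: 0% = plate neutral control median and 100% = total signal loss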
RAD52 inh: inhibitors of human RAD52 DNA annealing | recombinant RAD52 DNA annealing, FRET fluorescence | hit rate 0.46% among 360,000 | inhibition, % at 18.7 µM;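 active = every replicate showing at least 50% inhibition; inconclusive = mean inhibition at least 50% but not in every replicate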
Target sequence (P43351 whole entry, looked up): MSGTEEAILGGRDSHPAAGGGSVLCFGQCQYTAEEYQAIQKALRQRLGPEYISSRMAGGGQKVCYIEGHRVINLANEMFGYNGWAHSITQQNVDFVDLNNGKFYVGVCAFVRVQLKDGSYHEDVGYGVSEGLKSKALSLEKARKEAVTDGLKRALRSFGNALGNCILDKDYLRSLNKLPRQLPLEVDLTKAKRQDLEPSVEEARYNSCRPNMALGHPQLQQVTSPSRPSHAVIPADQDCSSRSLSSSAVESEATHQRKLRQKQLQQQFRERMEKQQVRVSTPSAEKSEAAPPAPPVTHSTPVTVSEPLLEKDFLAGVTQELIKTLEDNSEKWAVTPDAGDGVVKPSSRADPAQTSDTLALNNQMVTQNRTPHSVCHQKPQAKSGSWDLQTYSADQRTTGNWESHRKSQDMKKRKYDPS
FGF22 binding: FGF22 (human) thermal shift binding; Q9HCT0; recombinant FGF22 thermal shift, SYPRO orange fluorescence; percent of sucrose octasulfate shift, DMSO zero; activity (Tm shift, normalised), % at 9.99 µM; hit rate 1.5% among 340,000; AID 651658;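 active = mean Tm shift, scaled 0 neutral to 100 positive control, at about 1.3% or above, every replicate too, limit read from the data; inconclusive = no clear call, values can overlap the other calls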
Target sequence (Q9HCT0 whole entry, looked up): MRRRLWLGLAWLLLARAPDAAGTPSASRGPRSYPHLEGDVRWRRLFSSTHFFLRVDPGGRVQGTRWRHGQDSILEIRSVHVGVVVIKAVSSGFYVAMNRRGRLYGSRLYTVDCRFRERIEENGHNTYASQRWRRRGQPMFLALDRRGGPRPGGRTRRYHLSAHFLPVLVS
DENV2 CPE: protects cells from dengue virus 2 cytopathic effect. DENV2-infected cells, cytopathic effect rescue, plate reader. CPE inhibition, % at 9.99 µM. hit rate 1.7% among 350,000. AID 651640; in the data active = CPE inhibition above about 20%, passing the limit was not always enough; inconclusive = no clear call, values can overlap the other calls; tested in BHK-21 cells;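 note: 0% = median of neutral control wells and 100% = median of positive control wells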
Numbers without * were called inactive; ? = inconclusive; / = no result given; ! = repeats disagree. Most compounds without a hit are left out; they make up all but 4% or so of the library.

SMILES	ERAP1 HTS inh	MLL AF4-AF9 inh	RAD52 inh	FGF22 binding	DENV2 CPE
COc1ccc(C2c3[nH]c4ccccc4c3CCN2Cc2cccn2-c2ncccn2)cc1C (stereo not given)	-4	31*	-12	0	-6
C[C@@H]1CN([C@@H](C)CO)C(=O)c2cc(C3=CCCCC3)cnc2O[C@@H]1CN(C)C(=O)Cc1ccccc1	-1	0	2	0	46*
CC1=C(C(=O)N2CCOCC2)C(c2ccc(Br)cc2)NC(=S)N1c1ccccc1 (stereo not given)	19	-1	6	0	-6
CN1CCN(C(=O)C[C@H]2C[C@@H]3c4cc(NC(=O)c5cccnc5)ccc4O[C@@H]3[C@@H](CO)O2)CC1	/	/	/	0	5
CC(C)Oc1ccc(C2C(C#N)=C(N)Oc3c2oc(CO)cc3=O)cc1 (stereo not given)	8	-1	-18	44*	4
COc1cccc(-c2ccc([C@H]3[C@@H](CO)N4CCCCN(C(=O)c5ccc(F)cc5)C[C@H]34)cc2)c1	0	-1	41	1	43*
C[C@H]1CN([C@@H](C)CO)C(=O)Cc2cc(NC(=O)c3ccncc3)ccc2O[C@H]1CN(C)CC1CC1	-3	-1	2	0	-8
CN(C)S(=O)(=O)c1ccc(C(=O)NCCN2C(=O)S/C(=C\c3cccnc3)C2=O)cc1	1	-1	-13	43*	-6
O=C(O)c1c(-c2ccc(Cl)cc2)cn2ccccc12	-2	-7	-7	43*	0
CN(C)c1ccc(Nc2ncnc3ccc(Br)cc23)cc1	-2	26*	-19	0	-8
CC(C)Cc1cc(CNC(=O)C2CCC(=O)N(CCc3cccc(F)c3)C2)on1 (stereo not given)	-1	0	-3	0	3
O=C(NN1CCOCC1)c1ccc(S(=O)(=O)N2CCCCC2)cc1	0	-3	-1	0	-2
O=C(CC1CC1)N1CC2(C1)[C@@H](c1ccccc1)[C@@H](CO)N2CC1CCOCC1	1	-4	5	0	2
CCCNC(=O)C[C@H]1CC[C@@H]2[C@H](COc3ccc(NC(=O)c4cccc(C(F)(F)F)c4)cc3C(=O)N2C)O1	/	1	/	/	/
C[C@@H]1CN([C@H](C)CO)C(=O)c2cc(-c3cccnc3)cnc2O[C@H]1CN(C)C(=O)Nc1ccc(C(F)(F)F)cc1	-1	-1	0	0	10
Cc1cc(OC(C)C(=O)NC2CC(C)(C)NC(C)(C)C2)c2c(C)c(C)c(=O)oc2c1 (stereo not given)	13	-4	14	0	45*
Cc1ccc(NS(=O)(=O)c2ccc(C)c(C(=O)N3CCOCC3)c2)cc1	1	-2	-14	0	18
Cc1ccc2c(c1)N(CCCC(=O)NCc1ccc3c(c1)OCO3)C(=O)CO2	0	0	-12	0	92*
Cc1ccc2nsnc2c1NC(=O)c1ccc([N+](=O)[O-])cc1	2	-2	-14	43*	-5
Cc1ncc([N+](=O)[O-])n1CC(=O)Nc1ccccc1F	-6	-2	0	0	-4
COc1ccc2[nH]c(=O)c(CN(CC3CCCO3)C(=S)Nc3ccc(C)cc3)cc2c1 (stereo not given)	-1	5	1	43*	19
Cc1ccc(NC(=O)c2ccc(-n3cccn3)nc2)cc1	6	-8	-3	0	-1
O=C(C[C@H]1C[C@@H]2c3cc(NC(=O)Nc4ccccc4)ccc3O[C@@H]2[C@@H](CO)O1)NC1CCCCC1	0	5	-5	0	11
Fc1cccc(NC(=S)NCCc2ccccc2)c1	-4	-1	-6	1.7*	2
CC(C)COCC(O)CC(Cc1ccccc1)C(=O)NN (stereo not given)	2	-1	-5	43*	10
SMILES	ERAP1 HTS inh	MLL AF4-AF9 inh	RAD52 inh	FGF22 binding	DENV2 CPE
O=C(C[C@H]1C[C@@H]2c3cc(NC(=O)c4cccnc4)ccc3O[C@@H]2[C@@H](CO)O1)NCC(F)(F)F	2	-1	3	0	2
C[C@@H](O)C#Cc1ccc2c(c1)O[C@H](CN(C)C(=O)C1CCCCC1)[C@@H](C)CN([C@@H](C)CO)S2(=O)=O	-1	1	4	0	-4
C[C@@H]1CN([C@@H](C)CO)C(=O)c2cccc(NC(=O)C3CCOCC3)c2O[C@H]1CN(C)C	1	-1	-13	0	5
CCCCCc1cc(=O)oc2c(C(CCN(CC)CC)c3cc(OC)c(OC)c(OC)c3)c(OC)cc(OC)c12 (stereo not given)	0	13	57*	0	-10
COc1ccccc1NC(=O)Nc1nc(CC(=O)N2CCN(c3ccc(F)cc3)CC2)cs1	1	5	-69	0	40*
C[C@H]1CN([C@@H](C)CO)C(=O)c2cc(C#CCN(C)C)cnc2O[C@H]1CN(C)Cc1ccc(F)cc1	6	5	10	0	32*
CCOC(=O)c1c(-c2ccccc2)oc2cc(CN(C)C)c(O)c(CN(C)C)c12	1	36*	-47	0	-11
CC(C)(C)NC(=O)C(c1ccc(-c2ccccc2)cc1)n1c(=O)c(-c2ccccc2)nc2ccccc21 (stereo not given)	-1	-3	2	0	-11
C[C@@H]1CCCCO[C@H](CN(C)C)[C@@H](C)CN([C@@H](C)CO)C(=O)c2cc(NS(=O)(=O)c3cccs3)ccc2O1	-1	-1	-33	0	4
C/C(N)=C(/C#N)C(=O)CSc1cc(C)c2ccccc2n1	5	-3	-19	43*	6
COCCn1c(SCC(=O)c2ccccc2)nc2c(c1=O)SCC2	0	-5	-14	43*	-2
CN(C)C(=O)c1ccc(-c2ccccc2[C@@H]2[C@@H](CO)N(C(=O)C3CCCC3)[C@H]2C#N)cc1	5	-2	58*	/	15
CC(=O)N1[C@H](CO)[C@H](c2ccccc2)[C@@H]1CN(C(=O)c1ccc(F)cc1)C(C)C	-2	-2	-11	-1	4
O=C(c1cccnc1)N1C[C@@H]2[C@H](c3ccccc31)[C@@H](CO)N2C(=O)C1CCCCC1	-4	0	5	-1	52*
CC(C)C(=O)Nc1ccc2c(c1)C(=O)N(C)[C@H]1CC[C@@H](CC(=O)Nc3ccccc3)O[C@H]1CO2	-2	1	3	0	3
COc1ccc2c3c([nH]c2c1)[C@@H](CO)N(C(=O)c1ccc(F)cc1)CC31CN(C)C1	/	6	/	0	-9
CCOc1ccc(-n2nc3c(Cl)nnc(C)c3c2C)cc1	2	58*	-15	0	-10
COCC(=O)Nc1ccc2c(c1)[C@H]1C[C@@H](CC(=O)NCc3cccnc3)O[C@H](CO)[C@H]1O2	-3	-1	8	0	-3
CCOC(=O)C1=C[C@@H](CC)N(S(=O)(=O)c2ccc([N+](=O)[O-])cc2)[C@H]1c1ccccc1	5	8	-22	0	42*

Bioassay records: PubChem BioAssay, Broad Institute
